Potency data for 22 molecules are collected here from PubChem BioAssay (NCATS).

Common to all, as to assay: qHTS profiling for inhibitors of Plasmodium falciparum proliferation (AID 504749); also: nearly all actives have a fitted effect of over 60% in size
Details in all cases: P. falciparum in erythrocytes, SYBR Green DNA, 72 h; series mostly up to 28.7 µM

One test relates to CP262. The method, boiled down:
(§1)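 Fluorescence of SYBR Green-bound parasite DNA, read at 485/535 nm, served as the growth measure. Infected erythrocytes were cultured with compound 72 h; artemisinin (0.29 uM) and DMSO wells defined the normalization range.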

The next test relates to CP265. The method, boiled down: as §1
The test system of another test is CP266. A digest of the protocol:
as §1

In another test the test system is CP268. The method, boiled down: as §1
For a further test, the system named is CP269. A digest of the protocol: as §1
The next test deals with CP291. A digest of the protocol: as §1
The test system of the next test is CP297. The method, boiled down:
as §1

Another test has as its system CP305. The method, boiled down: as §1
A further test relates to CP315. A digest of the protocol: as §1
The test system of a further test is CP286. The method, boiled down: as §1

Records with an inconclusive call do not appear. Active and inactive are the calls of the source. Calls follow the shape of the dose curve; as a rule, active = well fitted inhibition curve with a large enough effect; inconclusive = small, poorly fitted or top-dose-only effect; inactive = flat fitted curve, though single readings scatter.
Potency is read from the fitted curve at half-maximal effect.

Consider `CCCCCCCCCCCC(=O)[O][Sn]([CH2]CCC)([CH2]CCC)[O]C(=O)CCCCCCCCCCC`, for which the Potency entry in the test with CP262, in the test with CP265, in the test on CP266, in the test with CP268, in the test with CP269 and with CP291 was “inactive” each time. The Potency entry in the test with CP297, in the test with CP305 and in the test with CP315 was “inactive” each time.
With `O=C(O)c1ccccc1Nc1cccc(C(F)(F)F)c1`, the Potency result with CP262, with CP265, with CP266, in the test with CP268, in the test on CP269 and with CP286 was “inactive” throughout. In addition, the Potency entry with CP291, in the test with CP297, in the test on CP305 and with CP315 was “inactive” each time.
`O=C1CN(/N=C/c2ccc(-c3ccc([N+](=O)[O-])cc3)o2)C(=O)N1`: the Potency result in the test with CP265, in the test with CP266, with CP268, in the test on CP269, in the test with CP286 and in the test with CP291 was “inactive” in each case. Moreover, the Potency entry in the test with CP297, with CP305 and in the test on CP315 was “inactive” in each case.
`O=C(CCN1CCN(CCO)CC1)N1c2ccccc2Sc2ccc(C(F)(F)F)cc21`: the Potency in the test on CP265 was 3.98 µM (active); in the test on CP286 it was 12.6 µM (active). Moreover, the Potency entry with CP268, with CP297, in the test with CP305 and in the test on CP315 was “inactive” in each case.
As for `O=C(O)Cc1ccc(-c2ccccc2)cc1`, the Potency result with CP262, in the test with CP265, in the test on CP266, in the test with CP268, with CP269 and in the test with CP286 was “inactive” in each case. Moreover, the Potency result with CP291, in the test on CP297, with CP305 and with CP315 was “inactive” each time.
Consider `CC(=O)[C@]1(O)Cc2c(O)c3c(c(O)c2[C@@H](O[C@H]2C[C@H](N)[C@H](O)[C@H](C)O2)C1)C(=O)c1c(O)cccc1C3=O`, for which the Potency with CP262 is 15.1 µM (active); in the test with CP268 it was 12 µM (active); with CP269, 9.53 µM (active); in the test on CP286, 2.24 µM (active); with CP291 it was 9.53 µM (active); in the test with CP297 it was 13.5 µM (active). Further, the Potency with CP305 is 7.57 µM (active).
On to `Cc1nc2ccccc2n1Cc1ccc(Cl)cc1`, for which the Potency entry in the test with CP268, in the test with CP269, in the test on CP286, in the test with CP291, with CP297 and in the test with CP305 was “inactive” in each case. Further, in the test with CP315, the Potency result was “inactive”.
Regarding `CC(N)C(=O)OC(C)(C)Cc1ccc(Cl)cc1` (centres undefined), the Potency entry in the test with CP262, in the test on CP266 and in the test on CP315 was “inactive” throughout. Moreover, the Potency in the test with CP297 was 9.53 µM (active).
With `CC(C(=O)O)c1ccc2c(c1)[nH]c1ccc(Cl)cc12` (centres undefined), the Potency result in the test with CP262, in the test with CP265, in the test on CP266, in the test on CP268, in the test on CP269 and in the test with CP286 was “inactive” in each case. Besides, the Potency result in the test with CP291, in the test on CP297, with CP305 and in the test with CP315 was “inactive” each time.
As to `COc1cc(CNC(=O)CCCC/C=C/C(C)C)ccc1O`, the Potency result in the test with CP262, with CP265, in the test on CP268, in the test on CP269, in the test on CP286 and with CP291 was “inactive” throughout. Moreover, the Potency result with CP297, with CP305 and with CP315 was “inactive” in each case.
Take `NC(=O)C(c1ccccc1)(c1ccccc1)[C@@H]1CCN(CCc2ccc3c(c2)CCO3)C1`: the Potency entry in the test with CP266, in the test with CP269 and in the test on CP315 was “inactive” throughout.
`CC1(C)[C@@H](O)CC[C@]2(C)[C@H]3C(=O)C=C4[C@@H]5C[C@@](C)(C(=O)O)CC[C@]5(C)CC[C@@]4(C)[C@]3(C)CC[C@@H]12`: the Potency entry in the test on CP262, in the test on CP265, in the test with CP268, with CP269, in the test on CP286 and in the test on CP291 was “inactive” throughout. In addition, the Potency entry in the test with CP297, in the test on CP305 and in the test on CP315 was “inactive” each time.
Regarding `COc1cc(/C=C/C(=O)CC(=O)/C=C/c2ccc(O)c(OC)c2)ccc1O`, the Potency with CP297 was 13.5 µM (active).
With `CN1[C@@H](CC(=O)c2ccccc2)CCC[C@H]1C[C@H](O)c1ccccc1`, the Potency entry in the test with CP262, in the test with CP266, in the test on CP268, in the test on CP269, in the test with CP297 and with CP315 was “inactive” throughout.
As for `CN(C)c1ccc(C(=C2C=CC(=[N+](C)C)C=C2)c2ccccc2)cc1`, the Potency result in the test with CP262 is “inactive”. Besides, the Potency in the test on CP265 was 11.2 µM (active); in the test with CP266 it was 12 µM (active); in the test on CP269, 10.7 µM (active); in the test with CP286, 2 µM (active).
As for `C=CCN1C(=O)C(CC(C)C)NC1=S` (centres undefined), the Potency result in the test with CP262, in the test on CP265, in the test on CP266, with CP268, in the test with CP269 and with CP286 was “inactive” each time. The Potency entry in the test with CP291, with CP297, with CP305 and with CP315 was “inactive” throughout.
Turning to `CCOc1ccc2nc(S(N)(=O)=O)sc2c1`, the Potency entry in the test with CP262, in the test with CP265, in the test on CP266, with CP268, in the test on CP269 and in the test on CP286 was “inactive” in each case. The Potency entry in the test on CP297, in the test with CP305 and with CP315 was “inactive” throughout.
Take `CN1[C@@H]2CC[C@H]1CC(OC(c1ccccc1)c1ccccc1)C2` (some centres undefined): the Potency result with CP266, with CP297 and with CP315 was “inactive” each time. Besides, in the test on CP286, the Potency was 11.2 µM (active).
Regarding `COC(=O)C1=C(C)NC(C)=C(C(=O)OCC(C)C)C1c1ccccc1[N+](=O)[O-]` (centres undefined), the figures for the Potency in the test on CP286, with CP291 and with CP297 were 8.91 µM (active), 12 µM (active) and 16.9 µM (active), respectively.
`O=C(O)COc1ccc(C(=O)c2cccs2)c(Cl)c1Cl`: the Potency entry in the test on CP262, in the test on CP265, with CP266, in the test on CP268, in the test on CP269 and in the test on CP286 was “inactive” throughout. Further, the Potency result with CP291, with CP297, in the test on CP305 and in the test on CP315 was “inactive” in each case.
Turning to `CCCCCCCCCCCCCCCC(=O)OC(C)C`, the Potency result in the test on CP262, in the test with CP265, in the test with CP266, in the test with CP268, in the test on CP269 and in the test with CP286 was “inactive” in each case. Further, the Potency entry in the test with CP291, in the test with CP297, with CP305 and with CP315 was “inactive” in each case.
In the case of `C[S+](CC[C@H](N)C(=O)O)C[C@H]1O[C@@H](n2cnc3c(N)ncnc32)[C@H](O)[C@@H]1O` (some centres undefined), the Potency entry in the test with CP262, with CP268, in the test with CP269, in the test on CP286, with CP291 and with CP297 was “inactive” in each case. Moreover, the Potency entry with CP305 and in the test on CP315 was “inactive” each time.
